Screening results: PubChem BioAssay, National Center for Advancing Translational Sciences (NCATS)
Compounds with a hit are over-represented: about 6% of the library has one in this group of screens.
DRD3 antagonist = D3 dopamine receptor (human) antagonism. P35462. D3R cells, DiscoveRx beta-arrestin luminescence, antagonist mode; stronger effect = lower value. max response, negative = inhibition, %. 360,000 compounds, 2.5% hits; in the data active = max response below about -50%; inconclusive = no clear call, values can overlap the other calls; note: % is set by controls: 0 for no effect and ±100 for the full control effect
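Cells plated overnight at 1500 cells/well, then exposed to library compounds with dopamine controls for 90 minutes at 37 degrees C. DiscoveRx reagent added for 30–60 minutes at room temperature; luminescence read, quantitative HTS format.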
D3 ag = D3 dopamine receptor (human) agonism; P35462; D3R DiscoveRx beta-arrestin cells, luminescence, 90 min; max activation, %; 410,000 compounds, 0.58% hits; AID 652048; in the data active = max activation above about 30%; note: 0% is about no effect
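Cells at 1500/well, incubated overnight, then treated with pinned compounds (dopamine as control) for 90 min at 37 degrees C. DiscoveRx reagent added for 30 - 60 minutes at room temperature; luminescence read.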
D1 agonist = agonists of human D1 dopamine receptor; P21728; HEK293 T-REx D1 cells, calcium flux, agonist mode; activation, % at 2 µM; 360,000 compounds, 1% hits; AID 504660; in the data active = activation above about 30%; note: 0% is about no effect
Target sequence (P21728 whole entry, looked up): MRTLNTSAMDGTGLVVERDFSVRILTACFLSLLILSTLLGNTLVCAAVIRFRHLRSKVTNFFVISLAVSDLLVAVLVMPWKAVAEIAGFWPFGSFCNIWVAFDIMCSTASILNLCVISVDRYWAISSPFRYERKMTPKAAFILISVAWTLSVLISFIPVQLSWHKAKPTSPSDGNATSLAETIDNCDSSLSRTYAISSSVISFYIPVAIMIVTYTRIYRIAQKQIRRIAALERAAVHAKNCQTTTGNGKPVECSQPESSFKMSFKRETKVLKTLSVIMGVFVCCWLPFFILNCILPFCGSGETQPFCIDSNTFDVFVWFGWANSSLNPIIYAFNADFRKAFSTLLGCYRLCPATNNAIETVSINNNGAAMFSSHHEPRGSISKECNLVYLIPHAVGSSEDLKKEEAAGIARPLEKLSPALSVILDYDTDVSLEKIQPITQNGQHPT
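Inducible HEK293 T-REx D1 cells, force-coupled to calcium signalling, were plated at 4000 cells/well with tetracycline and held overnight at 30 C. After no-wash calcium dye loading, compound-evoked calcium rise over 180 s flagged agonists.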
D1 potentiator = enhances dopamine response at the human D1 receptor | P21728 | HEK293 TREx D1 cells, calcium flux, dopamine EC20 potentiation | potentiation, % at 10 µM | 360,000 compounds, 0.036% hits | AID 504651; in the data active = potentiation above about 30%; note: 0% is about no effect
D1 antag = blocks dopamine activation of the human D1 receptor | P21728 | HEK293 TREx D1 cells, calcium flux, dopamine EC80; stronger effect = lower value | activity change, negative = inhibition, % at 10 µM | 360,000 compounds, 3.2% hits | AID 504652; in the data active = activity change below about -30%; note: % is set by controls: 0 for no effect and ±100 for the full control effect
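Tetracycline-induced HEK293 T-REx cells with force-coupled D1 receptor were loaded with a no-wash calcium dye. Compound was added after a 10 s baseline and read kinetically for 180 s; EC80 dopamine was then added and calcium flux followed another 180 s.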
An asterisk follows results filed as active; ! = not confirmed by another sample.

How did CCOC(=O)c1sc(NC(=O)c2nc3ncccn3n2)c(C(=O)OC(C)C)c1C do in these assays?
D3 ag: -1.4; D1 agonist: 2.7; D1 potentiator: -6.8; D1 antag: 0.0

Results for COC(=O)CN1C(=O)CSc2ccc(S(=O)(=O)N3CCOCC3)cc21 ?
D3 ag: -10.0; D1 agonist: -1.0; D1 potentiator: -0.2; D1 antag: 8.1

How did Cc1ccc(C(=O)c2c3ccccc3[n+]([O-])n2[C@@H](C)C(N)=O)cc1 do in these assays?
DRD3 antagonist: -64.4*; D3 ag: -16.3; D1 agonist: -1.4; D1 potentiator: 2.6; D1 antag: 1.4

How did N#Cc1c(Cl)nsc1NC(=O)c1ccccc1 do in these assays?
DRD3 antagonist: 24.0; D3 ag: 5.7; D1 agonist: 33.6*; D1 potentiator: -3.7; D1 antag: -37.5*

Results for COc1ccccc1N1CCN(CC(O)COc2ccc(Cl)c(C)c2)CC1 (centres undefined) ?
D3 ag: -23.0; D1 agonist: 13.1; D1 potentiator: -4.9; D1 antag: -31.2*

Results for COc1ccc(N(Cc2cccs2)C(=O)c2ccc(OCC(C)C)cc2)cc1 ?
D3 ag: -19.4; D1 agonist: 34.1*; D1 potentiator: 2.8; D1 antag: 2.7

Results for Cn1cc(C2=C(c3ccc(Cl)cc3Cl)C(=O)NC2=O)c2ccccc21 ?
DRD3 antagonist: -8.1; D3 ag: 0.0; D1 agonist: 144.6*; D1 potentiator: 1.8; D1 antag: 22.8

Results for CC(C)(C)C1CCC(OCC(O)CN2CCCC2)CC1 (centres undefined) ?
DRD3 antagonist: 2.6; D3 ag: -8.5; D1 agonist: 33.2*; D1 potentiator: 4.8; D1 antag: 8.8

Results for COc1cccc(-c2nn(C)c3sc(C(=O)NCCc4cccc(C)c4)cc23)c1 ?
D3 ag: -8.0; D1 agonist: 45.6*; D1 potentiator: 15.2; D1 antag: -10.7

How did O=C(CCOc1ccccc1)N(Cc1cccnc1)c1nc2c(F)cccc2s1 do in these assays?
D3 ag: -11.4; D1 agonist: 12.7; D1 potentiator: -3.1

How did COC(=O)c1ccc(NC(=O)CCN2CCOCC2)cc1 do in these assays?
DRD3 antagonist: 3.4; D3 ag: 9.4; D1 agonist: 2.7; D1 potentiator: -5.2; D1 antag: 8.8

What do the screens show for `Cc1ccc(NC(=O)C2CC(=O)Nc3nncn32)cc1` (centres undefined)?
DRD3 antagonist: 3.6; D3 ag: -1.6; D1 agonist: 4.3; D1 potentiator: -7.7; D1 antag: 4.5

What do the screens show for `COc1ccccc1N1CCN(C(=S)NC(=O)c2ccc([N+](=O)[O-])cc2)CC1`?
DRD3 antagonist: 20.5; D3 ag: -11.3

Results for Cc1ccc(CS(=O)(=O)c2ncc(Cl)c(C(=O)Nc3nnc(C(C)C)s3)n2)cc1 ?
DRD3 antagonist: 0.0; D3 ag: -20.9; D1 agonist: 4.7; D1 potentiator: -0.7; D1 antag: -1.0

How did CCC1(CC)NC(=O)N(CC(=O)OC(C)C(=O)Nc2ccccc2OC)C1=O (centres undefined) do in these assays?
DRD3 antagonist: -13.6; D3 ag: -22.1; D1 agonist: 0.1; D1 potentiator: 0.1; D1 antag: 11.0

Results for COc1c(Cl)cc(C(=O)Nc2ccccc2C(=O)O)cc1Cl ?
DRD3 antagonist: 18.3; D3 ag: 1.1; D1 agonist: 3.3; D1 potentiator: 6.1; D1 antag: -36.9*

How did Cc1noc2ncnc(NCc3cccc(Cl)c3)c12 do in these assays?
D3 ag: -8.6; D1 agonist: 29.9; D1 potentiator: -5.9; D1 antag: -35.5*

How did COc1ccc(Br)cc1CN1C(=O)NC2(CCCCCC2)C1=O do in these assays?
DRD3 antagonist: -26.8; D3 ag: -0.1; D1 agonist: 30.5*; D1 antag: -32.7*

What do the screens show for `CCC(=O)N1CCc2cc(S(=O)(=O)NCCC(=O)NCc3ccc(OC)cc3)ccc21`?
D3 ag: -1.3; D1 agonist: 1.1; D1 potentiator: -0.7; D1 antag: -43.6*

What do the screens show for `CC(=O)N1CCCc2cc(S(=O)(=O)N3CCCC(C(=O)Nc4ccccc4C)C3)ccc21` (centres undefined)?
DRD3 antagonist: 3.5; D3 ag: 6.3; D1 agonist: 1.6; D1 potentiator: -4.7; D1 antag: -36.6*

Results for CCCCOc1cccc(C(=O)N(Cc2cccs2)c2ccc(OC)cc2)c1 ?
D3 ag: -15.2; D1 agonist: 19.2; D1 potentiator: 0.8; D1 antag: -2.9

What do the screens show for `NC(=O)CC(NC(=O)Cc1cccc2ccccc12)c1ccc(NCc2ccccn2)c([N+](=O)[O-])c1` (centres undefined)?
DRD3 antagonist: 1.3; D3 ag: -11.0; D1 agonist: 0.9; D1 potentiator: 3.7; D1 antag: 0.1

What do the screens show for `CN(Cc1cccs1)C(=O)/C=C/c1ccccc1[N+](=O)[O-]`?
DRD3 antagonist: 11.7; D3 ag: -5.6; D1 agonist: 9.6; D1 potentiator: -8.2; D1 antag: -41.1*

What do the screens show for `O=C(Nc1ccc(Cl)c(Cl)c1)N1CCC(c2ccccc2)C1` (centres undefined)?
D3 ag: -7.3; D1 agonist: 12.5; D1 potentiator: -5.8; D1 antag: -42.7*

What do the screens show for `COc1ccc(C(=O)Cn2c(C(=O)/C=C/c3ccccc3)nc3ccccc32)cc1`?
DRD3 antagonist: inconclusive; D3 ag: -9.1; D1 agonist: 7.1; D1 potentiator: -3.3; D1 antag: 7.4

What do the screens show for `COc1ccc(F)cc1C(=O)C1CCCN(Cc2ccc(Oc3ncccn3)cc2)C1` (centres undefined)?
DRD3 antagonist: -72.8*; D3 ag: -12.1; D1 agonist: 5.4; D1 potentiator: -7.5; D1 antag: -9.4

How did O=C(COc1ccccc1)N1CCN(c2ccccc2)CC1 do in these assays?
DRD3 antagonist: 1.3; D3 ag: 2.4; D1 agonist: 3.5; D1 potentiator: -2.7; D1 antag: -34.6*

How did Cc1nn(C)cc1/C=C1\SC(=S)NC1=O do in these assays?
DRD3 antagonist: -69.9*; D3 ag: 0.5; D1 agonist: 2.9; D1 potentiator: 3.1; D1 antag: 3.5

What do the screens show for `Cc1cc2c(s1)c1cnn(Cc3cc(F)cc(F)c3F)c(=O)c1n2C`?
D1 agonist: -0.6; D1 potentiator: 10.7; D1 antag: -3.9

Results for O=[N+]([O-])c1ccc(CSc2ccccn2)cc1 ?
DRD3 antagonist: 8.8; D3 ag: 0.7; D1 agonist: 1.5; D1 potentiator: -0.8; D1 antag: -3.8

What do the screens show for `COc1cccc(CN(C)C(=O)c2cc(-c3ccc(OC)c(OC)c3)nc3ccccc23)c1`?
DRD3 antagonist: 39.0; D3 ag: 34.3*; D1 agonist: 2.8; D1 potentiator: -7.3; D1 antag: 9.9

What do the screens show for `O=C(CCS(=O)(=O)c1cccc2nonc12)N1CC(=O)N(CCc2ccccc2)C(=O)C1`?
DRD3 antagonist: 17.4; D3 ag: 4.7; D1 agonist: 11.1; D1 potentiator: -2.5; D1 antag: -91.2*
